The text below walks through data of PubChem BioAssay (NCI).

Values joined by “and” are separate entries in the source; they are usually repeats but may differ in a detail not shown here. Identical values can stand only once. About 83,000 compounds went through this panel and 20% of them were active in at least one assay; those are over-represented in the sample as a whole.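 Testing used 96-well plates and a 48-hour single-concentration exposure. Example: -40 means 40% of the starting cells died.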 Active and inactive are the calls of the source. Rule for the calls: active = growth percent below 10; inactive = the rest.

Common to all, as to test: NCI-60 one-dose screen, 48 h (100 = growth as untreated, 0 = no growth, -100 = all killed)
One assay has as its system OVCAR-5 ovarian. The note with it: 10 µM unless noted.
For another assay, the system named is SK-OV-3 ovarian. Particulars: 10 µM unless noted.
A further assay deals with OVCAR-3 ovarian. Particulars: 10 µM unless noted.
In another assay the test system is NCI/ADR-RES ovarian. Particulars: 10 µM unless noted.
A further assay concerns T-47D breast. Particulars: 10 µM unless noted.
The subject of a further assay is BT-549 breast. The note with it: 10 µM unless noted.
The next assay has as its system SW-620 colon. The note with it: 10 µM unless noted.
The subject of the next assay is MCF7 breast.
The test system of the next assay is HCT-116 colon. Particulars: 10 µM unless noted.
Another assay deals with OVCAR-4 ovarian. Particulars: 10 µM unless noted.

As to `COC1=C(C)C(=O)C2=C(C1=O)C(CO)N1C(C#N)C3CC4C(C1C2N1CCOC41)N3C` (stereo not given), the growth in the assay with OVCAR-5 ovarian is 11.1% (inactive); with SK-OV-3 ovarian, 42.4% (inactive); in the assay on OVCAR-3 ovarian it was -18.7% (active); in the assay on NCI/ADR-RES ovarian, -21.4% (active); in the assay on T-47D breast it was -16.8% (active); with BT-549 breast it was -64.3% (active). For the same compound, the growth is -28% (active) in the assay with SW-620 colon, -0.551% (active) in the assay with MCF7 breast (10 µM) and -33.7% (active) in the assay with HCT-116 colon.

As to `C[C@]12CC[C@H](O)CC1=CC[C@@H]1[C@@H]2CC[C@]2(C)C(=O)CC[C@@H]12`, the growth with OVCAR-5 ovarian is 92.3% (inactive); in the assay on OVCAR-4 ovarian, 95.3% (inactive); in the assay with SK-OV-3 ovarian it was 116% (inactive); in the assay with OVCAR-3 ovarian, 90.6% (inactive); in the assay with NCI/ADR-RES ovarian, 99.1% (inactive); in the assay on T-47D breast, 96.4% (inactive). The growth with BT-549 breast was 98.3% (inactive); in the assay with SW-620 colon it was 110% (inactive); in the assay with MCF7 breast (10 µM), 130% (inactive); in the assay with HCT-116 colon, 91.6% (inactive).

For `O=C1c2ccccc2C(=O)C(Cl)C1Cl` (stereo not given), the growth was 112% (inactive) in the assay with OVCAR-5 ovarian; -89% (active) in the assay with OVCAR-4 ovarian; 99.5% (inactive) with SK-OV-3 ovarian; -75.2% (active) in the assay with OVCAR-3 ovarian; 86.5% (inactive) with NCI/ADR-RES ovarian; -38% (active) in the assay with T-47D breast. Moreover, the growth with BT-549 breast is 78.5% (inactive); in the assay with MCF7 breast (10 µM), -62.2% (active); in the assay on HCT-116 colon, -95.7% (active).

As for `NCCc1ccc(OCc2ccccc2)c(OCc2ccccc2)c1`, the growth was 105% (inactive) with OVCAR-5 ovarian; 86.3% (inactive) in the assay with OVCAR-4 ovarian; 91.2% (inactive) in the assay on SK-OV-3 ovarian; 88.3% (inactive) with OVCAR-3 ovarian; 87.9% (inactive) in the assay on NCI/ADR-RES ovarian; 69.2% (inactive) with T-47D breast. The growth in the assay with BT-549 breast is 89.4% (inactive); in the assay with SW-620 colon, 83.7% (inactive); with MCF7 breast (10 µM), 69.9% (inactive); with HCT-116 colon, 61.8% (inactive).

Take `CC[C@@]1(O)C(=O)OCc2c1cc1n(c2=O)Cc2cc3ccccc3nc2-1`: the growth in the assay on OVCAR-5 ovarian was -1.11% (active); with OVCAR-4 ovarian, -36.2% (active); with SK-OV-3 ovarian, 7.05% (active); in the assay on OVCAR-3 ovarian, -34% (active); in the assay with NCI/ADR-RES ovarian, -2.49% (active); in the assay on T-47D breast it was -7.95% (active). For the same compound, the growth in the assay with BT-549 breast is -39.9% (active); in the assay with SW-620 colon, -1.68% (active); with MCF7 breast (10 µM) it was 2.07% (active); in the assay with HCT-116 colon, -12.5% (active).

Consider `Cc1ccc(C(=O)OC(C(=O)O)C(OC(=O)c2ccc(C)cc2)C(=O)O)cc1` (stereo not given) (tested in a mixture with another compound), for which the growth in the assay with OVCAR-5 ovarian was 67% (inactive); in the assay with OVCAR-4 ovarian, 58.9% (inactive); in the assay on SK-OV-3 ovarian, 69.7% (inactive); in the assay with OVCAR-3 ovarian, 44.5% (inactive); with NCI/ADR-RES ovarian, 56.3% (inactive); with BT-549 breast it was 17.5% (inactive). For the same compound, the results for the growth with SW-620 colon, with MCF7 breast (10 µM) and with HCT-116 colon were 53.4% (inactive), 14.3% (inactive) and 22.1% (inactive), respectively.

`COC1CC(CC2CCC(C)C(C(C)C(=O)O)O2)OC2(OC(C)(C3CCC(C)(C4OC(C5OC(O)(CO)C(C)CC5C)CC4C)O3)CC2C)C1C` (stereo not given): the growth was 14% (inactive) in the assay on OVCAR-5 ovarian; 44% (inactive) in the assay on SK-OV-3 ovarian; 9.34% (active) with OVCAR-3 ovarian; 36.7% (inactive) with NCI/ADR-RES ovarian; 15.9% (inactive) with T-47D breast; -52.6% (active) in the assay with BT-549 breast. For the same compound, the growth is 6.56% (active) in the assay on SW-620 colon, 8.04% (active) with MCF7 breast (10 µM) and 3.98% (active) with HCT-116 colon.

As for `COc1ccc(OC)c(/C=C/[N+](=O)[O-])c1`, the growth was 20.2% (inactive) with OVCAR-5 ovarian; 64.7% (inactive) with SK-OV-3 ovarian; -59% (active) in the assay with OVCAR-3 ovarian; 17.7% (inactive) in the assay on NCI/ADR-RES ovarian; 16.6% (inactive) with T-47D breast; -45.5% (active) with BT-549 breast. Besides, the growth in the assay on SW-620 colon was -38.7% (active); in the assay with MCF7 breast (10 µM), -1.64% (active); in the assay on HCT-116 colon it was -81.5% (active).

Turning to `CC1=C(CO)C2=C(C)C3(CC3)[C@@](C)(O)C(=O)C2=C1`, the growth in the assay on OVCAR-5 ovarian was 14.3% (inactive); with SK-OV-3 ovarian it was 16.3% (inactive); in the assay on OVCAR-3 ovarian, -1.49% (active); in the assay with NCI/ADR-RES ovarian, 3.84% (active); in the assay on T-47D breast it was 7.12% (active); with BT-549 breast, -55.8% (active). For the same compound, the growth in the assay with SW-620 colon was 26.3% (inactive); in the assay on MCF7 breast (10 µM), 8.34% (active); in the assay on HCT-116 colon, 2.68% (active).

Take `CC[C@](O)(C(=O)O)c1cc2n(c(=O)c1CO)Cc1cc3ccccc3nc1-2`: the growth in the assay with OVCAR-5 ovarian is 9.24% (active); with OVCAR-4 ovarian, -19.4% (active); in the assay on SK-OV-3 ovarian, 12.4% (inactive); in the assay on OVCAR-3 ovarian, -42.3% (active); in the assay with NCI/ADR-RES ovarian it was 2.02% (active); in the assay on T-47D breast it was -6.44% (active). Also, the growth was -34.5% (active) in the assay on BT-549 breast, -30% (active) in the assay on SW-620 colon, 1.99% (active) with MCF7 breast (10 µM) and -26.6% (active) in the assay on HCT-116 colon.

On to `CCC(=O)OC1CCn2c1nc1c2C(=O)C(C)=C(N2CC2)C1=O` (stereo not given), for which the growth in the assay with OVCAR-5 ovarian is 13.5% (inactive); in the assay on OVCAR-4 ovarian, 13.2% (inactive); in the assay with SK-OV-3 ovarian it was -53.8% (active); with OVCAR-3 ovarian it was -18.5% (active); in the assay with NCI/ADR-RES ovarian, 1.27% (active); in the assay on T-47D breast, 70.2% (inactive). For the same compound, the growth is -79.1% (active) in the assay with BT-549 breast, 3.77% (active) in the assay on SW-620 colon, -15.6% (active) in the assay with MCF7 breast (10 µM) and 1.09% (active) in the assay on HCT-116 colon.

As for `Cc1c(N)nc([C@H](CC(N)=O)NC[C@H](N)C(N)=O)nc1C(=O)N[C@H](C(=O)N[C@H](C)[C@@H](O)[C@H](C)C(=O)N[C@H](C(=O)NCCc1nc(-c2nc(C(=O)NCCC[S+](C)C)cs2)cs1)[C@@H](C)O)C(OC1OC(CO)C(O)C(O)C1OC1OC(CO)C(O)C(OC(N)=O)C1O)c1cnc[nH]1` (stereo not given in full), the growth in the assay on OVCAR-5 ovarian is 59.5% [2.5 µM] (inactive); in the assay with OVCAR-4 ovarian, 104% [2.5 µM] (inactive); in the assay on SK-OV-3 ovarian, 98% [2.5 µM] (inactive); with OVCAR-3 ovarian, 83.5% [2.5 µM] (inactive); in the assay with NCI/ADR-RES ovarian, 39.3% [2.5 µM] (inactive); with T-47D breast it was 92.2% [2.5 µM] (inactive). Moreover, the growth with BT-549 breast was 54% [2.5 µM] (inactive); in the assay with SW-620 colon it was 83.4% [2.5 µM] (inactive); with MCF7 breast (2.5 µM), 52.9% (inactive); in the assay on MCF7 breast (25 µM), 15.6% (inactive) and 0.932% (active); with HCT-116 colon it was 34.2% [2.5 µM] (inactive).

As to `CO[C@H](/C(C)=C/C=C/C(C)=C/c1coc(C)n1)[C@H](C)[C@H]1C[C@@H](O)[C@@]2(C)O[C@H]2/C=C/[C@@H](C)[C@@H]2C[C@@H](CC(=O)O2)C[C@H]2O[C@@H]2C(=O)O1`, the growth in the assay with OVCAR-5 ovarian is 34.2% (inactive); in the assay with OVCAR-4 ovarian it was -6.77% (active); with SK-OV-3 ovarian, 32.3% (inactive); in the assay with OVCAR-3 ovarian, -36.3% (active); with NCI/ADR-RES ovarian, 19% (inactive); in the assay with T-47D breast, 64% (inactive). For the same compound, the growth was 8.66% (active) in the assay with BT-549 breast, 21.5% (inactive) with SW-620 colon, 14.7% (inactive) in the assay with MCF7 breast (10 µM) and 4.48% (active) in the assay with HCT-116 colon.

`CN1CCN(c2ccc([N+](=O)[O-])c3no[n+]([O-])c23)CC1`: the growth in the assay on OVCAR-5 ovarian was -15.2% (active); with OVCAR-4 ovarian it was -91.8% (active); with SK-OV-3 ovarian it was -97.9% (active); in the assay on OVCAR-3 ovarian it was -88.8% (active); with NCI/ADR-RES ovarian, -33.1% (active); in the assay with T-47D breast, -56.5% (active). Also, the growth in the assay with BT-549 breast was -64.6% (active); in the assay on SW-620 colon it was -70.9% (active); with MCF7 breast (10 µM), -49.3% (active); in the assay with HCT-116 colon, -66.5% (active).

With `COc1ccccc1/C=C(/C)[N+](=O)[O-]`, the growth was 104% (inactive) and 91.1% (inactive) in the assay with OVCAR-5 ovarian; 105% (inactive) and 102% (inactive) in the assay on OVCAR-4 ovarian; 115% (inactive) and 81.6% (inactive) in the assay with SK-OV-3 ovarian; 78.2% (inactive) and 101% (inactive) in the assay with OVCAR-3 ovarian; 95.1% (inactive) and 104% (inactive) in the assay on NCI/ADR-RES ovarian; 35.7% (inactive) and 86.6% (inactive) with T-47D breast. Moreover, the growth with BT-549 breast was 83.6% (inactive) and 101% (inactive); in the assay on SW-620 colon, 49.8% (inactive) and 106% (inactive); with MCF7 breast (10 µM) it was 7.37% (active) and 105% (inactive); with HCT-116 colon it was 44% (inactive) and 98.6% (inactive).
